# Shown is part of a subset that was picked to be rich in hits.
# SARS PLpro yeast-1 – qHTS of Yeast-based Assay for SARS-CoV PLP; hit rate 0.19% among 330,000; Potency, µM (doses to about 32.9 µM), for inactives: at the highest dose activity, positive = growth rescue, most hits filed as activators; S. cerevisiae expressing SARS-CoV PLpro, growth rescue; calls by dose curve; further: potency means the concentration at half of the fitted maximal effect; 0% is about no effect; nearly all actives have a fitted effect of over 55% in size
# Shiga toxin inh – A qHTS for Small Molecule Inhibitors of Shiga Toxin; Vero cells, Shiga toxin protein synthesis inhibition reporter; hit rate 9.2% among 290,000; AID 2315, 2010; inhibition, % at 38.7 µM; in the data active means inhibition mostly above about 28%, no sharp cut-off; inactive means mostly below about 43%; further: 0% is about no effect
# AmpC no deterg – qHTS Inhibitors of AmpC Beta-Lactamase (assay without detergent); AmpC nitrocefin hydrolysis, absorbance 480 nm, 0.0001% Triton; AID 485341, 2010; hit rate 0.52% among 330,000; Potency, µM (highest dose often 57.1 µM), inactives show at the highest dose activity change, negative = inhibition, hits mostly inhibitors;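 further: potency means the concentration at half of the fitted maximal effect; plate controls were no compound for no effect and no enzyme for full effect; nearly all actives have a fitted effect of over 20% in size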
# Target sequence (P00811 whole entry, looked up): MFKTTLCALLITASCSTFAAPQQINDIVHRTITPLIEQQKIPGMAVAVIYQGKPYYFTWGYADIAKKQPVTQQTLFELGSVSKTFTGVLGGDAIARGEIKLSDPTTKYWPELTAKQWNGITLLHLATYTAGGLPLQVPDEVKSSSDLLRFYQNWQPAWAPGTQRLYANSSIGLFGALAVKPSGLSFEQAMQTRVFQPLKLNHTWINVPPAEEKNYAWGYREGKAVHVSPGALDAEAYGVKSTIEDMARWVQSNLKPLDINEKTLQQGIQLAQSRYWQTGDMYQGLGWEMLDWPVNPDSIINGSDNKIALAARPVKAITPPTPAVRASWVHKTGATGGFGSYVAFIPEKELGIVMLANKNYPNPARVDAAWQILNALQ
#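 20 mM phosphate pH 7.0 + 0.01% (detergent screen) or 0.0001% Triton X-100; 5.3 nM AmpC reagent; cpd preinc 15 min RT; nitrocefin (800 uM stock) to start; A480 q20 s × 4 min; Activity was normalised to no-enzyme and no-compound control wells.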
# AmpC inh detg – qHTS Inhibitors of AmpC Beta-Lactamase (assay with detergent); AID 485294, 2010; hit rate 0.041% among 370,000; AmpC hydrolysis of nitrocefin, absorbance 480 nm, 0.01% Triton; Potency, µM (series often up to 114 µM), inactives show at the top dose activity change, negative = inhibition, actives largely listed as inhibitors;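 further: potency means the concentration at half of the fitted maximal effect; 0% = no-compound wells and -100% = no-enzyme wells; nearly all actives have a fitted effect of over 25% in size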
#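 20 mM phosphate pH 7.0 + 0.01% (detergent screen) or 0.0001% Triton X-100; 5.3 nM AmpC reagent; cpd preinc 15 min RT; nitrocefin (800 uM stock) to start; A480 q20 s × 4 min; Activity was normalised to no-enzyme and no-compound control wells.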
# AMA1-RON2 inh – qHTS for Inhibitors of AMA1-RON; Towards Development of Antimalarial Drug Lead: Primary Screen | Plasmodium falciparum AMA1 (3D7) - RON2 peptide interaction | AlphaScreen AMA1-biotinylated RON2 peptide binding | Potency, µM (highest dose often 58.2 µM), for the others: at the highest dose activity change, negative = inhibition, most hits filed as inhibitors | hit rate 0.2% among 360,000;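 further: potency means the concentration at half of the fitted maximal effect; 0% = vehicle wells and -100% = peptide control; nearly all actives have a fitted effect of over 45% in size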
#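 AMA1 (3D7) with his tag at 25 nM final met compounds first, then biotinylated RON2 peptide at 25 nM; detection used donor plus acceptor beads, 10 µg/mL apiece, read by AlphaScreen after 30 min at room temperature.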
# Cycloheximide cs – Cycloheximide Counterscreen for Small Molecule Inhibitors of Shiga Toxin. AID 2314, 2010. max response, %. cell reporter, cycloheximide protein synthesis inhibition counterscreen. hit rate 12% among 300,000; in the data active means max response mostly above about 13%, no sharp cut-off; inactive means mostly below about 14%; further: read at 38.3 µM for the half of the compounds with a filed dose; 0% is about no effect
# SARS PLpro yeast-2 – qHTS of Yeast-based Assay for SARS-CoV PLP: Hit Validation. shares compounds with SARS PLpro yeast-1. yeast expressing SARS-CoV PLpro, growth phenotype rescue. calls only. hit rate 19% among 1,000. AID 652038, 2013; call rule not given here
# * marks the source's active call; other numbers are inactive results; i = inactive; ? = inconclusive; nt = not tested or not shown; + = active, no number; ! = not confirmed by another sample. Unless noted, the call rests on the fitted dose curve; in most records, active means well fitted curve in the direction sought with a large enough effect; inconclusive means small, poorly fitted or top-dose-only effect, or another doubt; inactive means no such curve, though single readings can be large; an effect the other way counts as inactive or inconclusive.
SMILES,SARS PLpro yeast-1,Shiga toxin inh,AmpC no deterg,AmpC inh detg,AMA1-RON2 inh,Cycloheximide cs,SARS PLpro yeast-2
C/C(=N\NC(=O)c1ccccc1-n1cccc1)c1ccccn1,nt,nt,nt,nt,66.5%,nt,nt
Cc1cccc(-c2ccc3ncnc(NCc4cccnc4)c3c2)c1,6.31µM*!,nt,-36.5%,-12.4%,nt,nt,i
Cc1c(NC(=O)COc2ncnc3c(Cl)cc(Cl)cc23)c(=O)n(-c2ccccc2)n1C,?,19.9,-5.6%,-14.9%,-2.6%,-2.4,i
Cc1ccc(C(=O)Nc2nc(-c3ccccc3)c(-c3ccccc3)o2)cc1,10µM*,22.7,-22.1%,-9.1%,69.2%,-0.5,+
Cc1cccc(-c2ccc3ncnc(NCc4cccs4)c3c2)c1,6.31µM*!,nt,-45.4%,-6.4%,nt,nt,i
Cc1ccc(CNC(=O)C2CCN(C(=O)Nc3ccccc3)CC2)cc1,-2.1%,8.8,2.1%,1.7%,-11.3%,7.8,nt
Cc1cc(Cl)ccc1NC(=S)Nc1ccccn1,5.01µM*,23.1*,-28.5%,-12.3%,5.8%,33.4*,+
O=C(Nc1ccccc1N1CCOCC1)C1=COCCO1,-0.5%,nt,-9.8%,-1.3%,-2.6%,nt,nt
FC(F)Sc1ccc(NC(=S)NC2CCC(NC(=S)Nc3ccc(SC(F)F)cc3)CC2)cc1 (stereo not given),-0.5%,-3.4,-23.1%,-4.9%,-4.8%,10.0,nt
Cc1ccc(N2Cc3ccccc3OC(C)C2=O)cc1 (stereo not given),10.2%,-18.3,-3.5%,?,-4.4%,-4.8,nt
Cc1ccccc1C(=O)N1CCC(C(=O)Nc2ccc(C(C)C)cc2)CC1,0.8%,-7.3,161.8%,9.2%,4.5%,-1.9,nt
Cc1ccnc2nc(C(=O)OCC(=O)Nc3ccc4c(c3)OCCO4)nn12,?,nt,-15.0%,nt,-3.7%,nt,i
CC(=O)N/C(=C/c1ccccc1)C(=O)NC(Cc1ccccc1)C(=O)O (stereo not given),?,-2.1,-8.3%,1.8%,-17.7%,-2.0,i
Cc1nn(-c2ccccc2)c(C)c1/C=N/NC(=O)CSc1nnc(SCc2ccccc2Cl)s1,?,42.3,15.7%,17.6%,-1.2%,35.2*,+
Cc1cc(C)cc(NC(=S)Nc2ccccn2)c1,3.16µM*,+,-36.7%,-9.2%,-2.0%,20.6,+
CC(C)c1ccc(NC(=O)CN2C(=O)NC3(CCCC3)C2=O)cc1,3.55µM*,12.4,-1.1%,-1.4%,-13.2%,0.4,i
COc1ccc(/C=N/NC(=O)c2ccc3nc[nH]c3c2)c(OC)c1,6.7%,-3.5,-33.9%,-0.4%,0.0%,-0.4,nt
O=[N+]([O-])c1ccc(Oc2cccc3cccnc23)c([N+](=O)[O-])c1,nt,-7.5,-21.0%,?,-18.8%,-1.9,i
COc1ccc(C(=O)C2CC2)cc1,nt,nt,nt,nt,-18.6%,nt,nt
COc1ccc(NC(=O)C2(C)Cc3c(-c4ccc5c(c4)OCO5)ccnc3O2)cc1OC (stereo not given),nt,nt,nt,nt,-20.9%,nt,nt
CC(=O)O[C@@]12CO[C@@H]1C[C@@H](O)[C@@]1(C)C(=O)[C@H](O)C3=C(C)[C@@H](OC(=O)[C@H](O)[C@@H](NC(=O)c4ccccc4)c4ccccc4)C[C@@](O)([C@@H](OC(=O)c4ccccc4)C12)C3(C)C (stereo not given in full),?,-5.3,243.0%,-9.5%,-2.1%,-2.6,?
C[C@H](CO)N1C[C@H](C)[C@@H](CN(C)CC2CC2)Oc2c(NS(=O)(=O)c3ccc(F)cc3)cccc2C1=O,-1.9%,nt,75.7%,nt,0.0%,nt,nt
COc1cccc(-c2ccc3ncnc(NCc4cc(C)cs4)c3c2)c1,6.31µM*!,nt,-15.5%,-0.6%,nt,nt,i
CC(=O)c1ccc(N2CCN(S(=O)(=O)c3ccc(-c4cc(C(F)(F)F)on4)s3)CC2)cc1,nt,nt,nt,7.9%,nt,nt,nt

# Assay outcomes (PubChem)
